From PubChem BioAssay
Values joined by “and” are separate entries in the source; they are usually repeats but may differ in a detail not shown here. Equal entries are not always repeated.

test system: not listed separately; assay: mitochondrial membrane potential change in A549 cells, profiling panel, cell-based, JC-1 fluorescence, basal, 24 h, 100 nL (AID 1138); settings: higher = more signal;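 further: A549 lung adenocarcinoma cells under basal conditions with no added stimulus; test concentration not given here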

Row | Structure (SMILES) | z-score
1 | C=CCN(CCCCC)C(=O)C(c1cccs1)N(CCOCCO)C(=O)/C=C\C(=O)O (configuration not stated) | 1.34 and 0.685
2 | CC(C)CCN1CCc2nc(-c3ccccc3)c3c(c2C1)CO[C@@H](C)C3 | 1.19
3 | C=CCN(CCCC)C(=O)C1N(c2ccc(CCO)cc2)C(=O)C2C(C(=O)O)C3C=CC21O3 (configuration not stated) | -0.898 and -0.353
4 | C=C[C@H](OC)[C@@H](O)c1ccc(OCCO)cc1 | -0.669 and 0.692
5 | C=C[C@H](C)[C@H](O)c1ccc(O)c2ccccc12 | -0.145 and 1.39
6 | COC(=O)C1=C(C)N(Cc2ccccc2)[C@]23O[C@](C(=O)OC)(C(=O)N2[C@@H]1c1ccccc1)[C@H]1C(=O)N(c2ccccc2)C(=O)[C@H]13 | 0.6 and 0.565
7 | CN1C(=O)C2CC=C([C@H]3Oc4ccccc4S(=O)(=O)N4CCC[C@@H]34)CC2C1=O (some centres not stated) | -0.719 and -0.239
8 | CC(C)=NOC[C@@H](O)COCc1ccco1 | 0.354
9 | CCOC(=O)NN=C1C[C@@H](O)[C@@H](O)[C@@H]2[C@@H]3C(=O)N(Cc4ccccc4)C(=O)[C@@H]3CC[C@@H]12 | -0.222
10 | COC(=O)C1=C(C)N(Cc2ccccc2)[C@]23O[C@](C(=O)OC)(C(=O)N2[C@@H]1c1ccccc1)[C@H]1CCCC(=O)[C@H]13 | 0.455 and -0.75
11 | C#CCCCON=C1C[C@@H](O)[C@@H](O)[C@@H]2[C@@H]3C(=O)N(C4CCCCC4)C(=O)[C@@H]3CC[C@H]12 | 0.83
12 | C=C[C@@H](OC)[C@H](O)c1ccc(OC)c(O)c1 | -0.366 and 0.877
13 | CC(C)=NOCc1ccc(-c2cn([C@@H]3COC[C@H]3O)nn2)cc1 | 0.11
14 | CO[C@@H]1C=CCC(=O)N2CCC[C@H]2C(=O)OC[C@H](C)C(=O)OC[C@H]1C | 1.54
15 | CCCCCN1CC=CC23O[C@@H]4C=CCCOC(=O)C4[C@H]2C(=O)N(C(C)CO)[C@@H]3C1=O (some centres not stated) | -0.449 and -0.859
16 | COC(=O)[C@@]1(Cc2ccc(OC)cc2)[C@H]2c3cc(C(=O)N(C)C)n(Cc4ccc(O)c(OC)c4)c3C[C@H]2CN1C(=O)c1ccccc1 | 1.73 and 1.22
17 | C=CCN(Cc1ccccc1)C(=O)C(c1cccs1)N(C(=O)/C=C\C(=O)O)c1ccc(CCO)cc1 (configuration not stated) | 0.579 and 0.559
18 | CCN1C(=O)[C@H]2[C@H]3[C@H](O)[C@H](O)CC(=NOC)[C@@H]3CC[C@H]2C1=O | 1.16
19 | C[N+](C)(C)CCCCNC(=O)[C@@H]1C[C@@H]2C(=O)N[C@@H](CCCC[N+](C)(C)C)C(=O)N2[C@@H]1c1cccc(OCCO)c1 | 0.725 and 1.07
20 | CO[C@H]1COC(=O)CC=C[C@H](C)[C@H](OC)COC(=O)[C@@H](C)COC(=O)CC=C[C@@H]1C | 0.597 and 1.4
21 | Cc1cc2c(nc1C)CCCN2CC(O)CN1CCCc2nc(-c3ccc(Br)cc3)ccc21 (configuration not stated) | -0.118 and 1.8
22 | COC(=O)C1=C(C)N(Cc2ccccc2)C2=C(C(=O)c3ccccc3)[C@H](c3ccccc3)[C@@](O)(C(=O)OC)C(=O)N2[C@@H]1c1ccccc1 | 0.722 and 0.241
23 | C#CCN1C(/C=C/c2ccccc2)C(=O)OC[C@H]1c1ccccc1 (some centres not stated) | -0.411 and -1
24 | COC(=O)[C@@]1(Cc2ccccc2)[C@H]2c3cc(C(=O)N(C)C)n(Cc4ccc(C)c(F)c4F)c3C[C@H]2CN1C(=O)c1ccccc1 | -1.17 and -1.14
25 | CCOC(=O)[C@@H]1CC2O[C@]23C[C@@H]1C(=O)N1CCC[C@@H]1[C@H]3O[Si](C)(C)C(C)(C)C (some centres not stated) | -0.944 and -0.261
26 | C=CCN(CCCCC)C(=O)C(c1cccs1)N(C(=O)/C=C\C(=O)O)c1ccc(CCO)cc1 (configuration not stated) | 0.868 and 0.897
27 | CC(CO)N1C(=O)[C@@H]2C3C(=O)OCCC=C[C@H]3OC23C=CCN(c2ccc4ccccc4c2)C(=O)[C@@H]13 (some centres not stated) | 0.638 and 0.972

test system: Lefty1; assay: Lefty1 binders on small-molecule microarrays, primary screen, biochemical, small-molecule microarray, 635/667 nm fluorescence (AID 1139); settings: small-molecule microarray binding, fluorescence 635/667; higher = more signal

Row | Structure (SMILES) | composite z-score
28 | C=CCN(CCCC)C(=O)C(c1cccs1)N(CCOCCO)C(=O)/C=C\C(=O)O (configuration not stated) | -0.727 and -0.409
29 | CC(C)[Si]1(C(C)C)OCc2cc(CCCc3cc4c(c(CCc5ccccc5)n3)[Si](C(C)C)(C(C)C)OC4)nc(CCc3ccccc3)c21 | -0.11 and 0.41
30 | O=C1[C@H]2[C@H]3[C@H](O)[C@H](O)CC(=NOCc4ccccc4)[C@H]3CC[C@H]2C(=O)N1Cc1ccccc1 | 0.374
31 | C=CCN(C(=O)C1N(CCOCCO)C(=O)C2C(C(=O)O)C3C=CC21O3)c1ccc(OC)cc1 (configuration not stated) | -2.56 and -2.64
32 | C=CCN(CCCCC)C(=O)C(c1cccs1)N(C(=O)/C=C\C(=O)O)c1c(Cl)cccc1CO (configuration not stated) | -1.88 and -1.54
33 | C=C[C@@H](OC)[C@H](O)c1ccc(OCCO)cc1 | -0.545 and -0.201
34 | CC(=O)OC[C@H]1O[C@H](C#CC(C)(C)C)C=C[C@@H]1OC(C)=O | 1.22
35 | C[N+](C)(C)CCCCCCNC(=O)[C@H]1C[C@H]2C(=O)N[C@@H](CCCC[N+](C)(C)C)C(=O)N2[C@H]1c1ccc(O)cc1 | 1.56 and 0.452
36 | COc1ccc(-c2ccc3c(n2)CCCN3CC(O)CN2CCCc3nc(-c4ccc(Br)cc4)ccc32)cc1 (configuration not stated) | 1.02 and 0.514
37 | CC(CO)N1C(=O)[C@@H]2C3C(=O)OCCC=C[C@H]3OC23C=CCN(Cn2nnc4ccccc42)C(=O)[C@@H]13 (some centres not stated) | -1.34 and 0.247
38 | C[C@@]1([C@@H](NC(=O)Cc2ccccc2)c2ccc(-c3ccccc3)cc2)C[C@H]1C1CCCCC1 | -1.08 and -1.06 and -0.0526
39 | C=CCN(CCCC)C(=O)C(c1cccs1)N(C(=O)/C=C\C(=O)O)c1c(Cl)cccc1CO (configuration not stated) | -2.81 and -2.2
40 | C=C[C@@H](C)[C@@H](O)c1ccc(OCCO)cc1 | -1.33 and -1.19
41 | C=CCN(CCCCC)C(=O)C(c1cccs1)N(CCOCCO)C(=O)/C=C\C(=O)O (configuration not stated) | -0.99 and -1.37
42 | CC(C)CCN1CCc2nc(-c3ccccc3)c3c(c2C1)CO[C@@H](C)C3 | 0.631
43 | C=CCN(CCCC)C(=O)C1N(c2ccc(CCO)cc2)C(=O)C2C(C(=O)O)C3C=CC21O3 (configuration not stated) | -1.39 and -3.01
44 | C=C[C@H](OC)[C@@H](O)c1ccc(OCCO)cc1 | -2.17 and -1.55
45 | C=C[C@H](C)[C@H](O)c1ccc(O)c2ccccc12 | -0.494 and 0.152
46 | COC(=O)C1=C(C)N(Cc2ccccc2)[C@]23O[C@](C(=O)OC)(C(=O)N2[C@@H]1c1ccccc1)[C@H]1C(=O)N(c2ccccc2)C(=O)[C@H]13 | 0.477 and 1.27
47 | CN1C(=O)C2CC=C([C@H]3Oc4ccccc4S(=O)(=O)N4CCC[C@@H]34)CC2C1=O (some centres not stated) | -0.499 and 0.192

Row | Structure (SMILES) | composite z-score
48 | CC(C)=NOC[C@@H](O)COCc1ccco1 | -0.181
49 | CCOC(=O)NN=C1C[C@@H](O)[C@@H](O)[C@@H]2[C@@H]3C(=O)N(Cc4ccccc4)C(=O)[C@@H]3CC[C@@H]12 | 0.665
50 | COC(=O)C1=C(C)N(Cc2ccccc2)[C@]23O[C@](C(=O)OC)(C(=O)N2[C@@H]1c1ccccc1)[C@H]1CCCC(=O)[C@H]13 | 0.784 and 0.694
51 | C#CCCCON=C1C[C@@H](O)[C@@H](O)[C@@H]2[C@@H]3C(=O)N(C4CCCCC4)C(=O)[C@@H]3CC[C@H]12 | 0.112
52 | C=C[C@@H](OC)[C@H](O)c1ccc(OC)c(O)c1 | 0.85 and -0.493
53 | CC(C)=NOCc1ccc(-c2cn([C@@H]3COC[C@H]3O)nn2)cc1 | 0.402
54 | CO[C@@H]1C=CCC(=O)N2CCC[C@H]2C(=O)OC[C@H](C)C(=O)OC[C@H]1C | 0.864
55 | CCCCCN1CC=CC23O[C@@H]4C=CCCOC(=O)C4[C@H]2C(=O)N(C(C)CO)[C@@H]3C1=O (some centres not stated) | 0.178 and 0.382
56 | COC(=O)[C@@]1(Cc2ccc(OC)cc2)[C@H]2c3cc(C(=O)N(C)C)n(Cc4ccc(O)c(OC)c4)c3C[C@H]2CN1C(=O)c1ccccc1 | -0.268 and -0.542
57 | C=CCN(Cc1ccccc1)C(=O)C(c1cccs1)N(C(=O)/C=C\C(=O)O)c1ccc(CCO)cc1 (configuration not stated) | -1.9 and -1.42
58 | CCN1C(=O)[C@H]2[C@H]3[C@H](O)[C@H](O)CC(=NOC)[C@@H]3CC[C@H]2C1=O | 0.164
59 | C[N+](C)(C)CCCCNC(=O)[C@@H]1C[C@@H]2C(=O)N[C@@H](CCCC[N+](C)(C)C)C(=O)N2[C@@H]1c1cccc(OCCO)c1 | 1.73 and 1.55
60 | CO[C@H]1COC(=O)CC=C[C@H](C)[C@H](OC)COC(=O)[C@@H](C)COC(=O)CC=C[C@@H]1C | 0.914 and 0.398
61 | Cc1cc2c(nc1C)CCCN2CC(O)CN1CCCc2nc(-c3ccc(Br)cc3)ccc21 (configuration not stated) | 1.34 and 0.844
62 | COC(=O)C1=C(C)N(Cc2ccccc2)C2=C(C(=O)c3ccccc3)[C@H](c3ccccc3)[C@@](O)(C(=O)OC)C(=O)N2[C@@H]1c1ccccc1 | 0.571 and 0.636
63 | C#CCN1C(/C=C/c2ccccc2)C(=O)OC[C@H]1c1ccccc1 (some centres not stated) | 0.622 and 0.295
64 | COC(=O)[C@@]1(Cc2ccccc2)[C@H]2c3cc(C(=O)N(C)C)n(Cc4ccc(C)c(F)c4F)c3C[C@H]2CN1C(=O)c1ccccc1 | -0.587 and 0.642
65 | CCOC(=O)[C@@H]1CC2O[C@]23C[C@@H]1C(=O)N1CCC[C@@H]1[C@H]3O[Si](C)(C)C(C)(C)C (some centres not stated) | -0.0485 and 0.69
66 | C=CCN(CCCCC)C(=O)C(c1cccs1)N(C(=O)/C=C\C(=O)O)c1ccc(CCO)cc1 (configuration not stated) | -1.07 and -1.27
67 | CC(CO)N1C(=O)[C@@H]2C3C(=O)OCCC=C[C@H]3OC23C=CCN(c2ccc4ccccc4c2)C(=O)[C@@H]13 (some centres not stated) | -0.0302 and -0.337
